About 2,000 (36%) of roughly 5,500 compounds were called active. Inconclusive results (about 18%) are left out. Cut-off read from the data, not from the text of the source: active = normalized growth mostly below about 0.91 (no sharp cut-off); inconclusive = no clear call, values can overlap the other calls; inactive = mostly above about 0.92. The list shows a part of the results.
Assay: chemical genetic growth profiling, strain panel (AID 1159580);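 note: tested at 20 µM; growth read once vehicle control cultures reached saturation at 30 °C; 1 = growth at the plate median or of vehicle wells; lower values mean less growth of the strain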
Settings: growth OD

Measured: normalized growth

O[N+]1=CC=CCC1=S.On1ccccc1=S.[Zn]
active: S. cerevisiae deletion strains, locus YJR043C, strain POL32, stronger effect = lower value 0.0664 | S. cerevisiae deletion strains, locus YJR066W, strain TOR1, stronger effect = lower value 0.00186 | S. cerevisiae deletion strains, locus YJR075W, strain HOC1, stronger effect = lower value 0.0642 | S. cerevisiae deletion strains, locus YKL009W, strain mrt4, stronger effect = lower value 0.071 | S. cerevisiae deletion strains, locus YKL068W, stronger effect = lower value 0.0609 | S. cerevisiae deletion strains, locus YKL085W, strain MDH1 (second series), stronger effect = lower value 0.0543 | S. cerevisiae deletion strains, locus YKL085W, strain MDH1, stronger effect = lower value 0.0543 | S. cerevisiae deletion strains, locus YKL160W, strain elf1, stronger effect = lower value 0.07 | S. cerevisiae deletion strains, locus YKR001C, strain vps1, stronger effect = lower value 0.063 | S. cerevisiae deletion strains, locus YKR026C, strain gcn3, stronger effect = lower value 0.0676 | S. cerevisiae deletion strains, locus YKR091W, strain srl3, stronger effect = lower value 0.0611 | S. cerevisiae deletion strains, locus YLL001W, strain dnm1, stronger effect = lower value 0.059 | S. cerevisiae deletion strains, locus YLL026W, stronger effect = lower value 0.0586 | S. cerevisiae deletion strains, locus YLL041C, strain sdh2, stronger effect = lower value 0.0589 | S. cerevisiae deletion strains, locus YLR027C, strain aat2, stronger effect = lower value 0.0567 | S. cerevisiae deletion strains, locus YLR039C, strain RIC1, stronger effect = lower value 0.101 | S. cerevisiae deletion strains, locus YLR058C, strain SHM2, stronger effect = lower value 0.0528 | S. cerevisiae deletion strains, locus YLR102C, strain apc9, stronger effect = lower value 0.0619 | S. cerevisiae deletion strains, locus YLR113W, strain HOG1, stronger effect = lower value 0.14 | S. cerevisiae deletion strains, locus YLR221C, strain rsa3, stronger effect = lower value 0.0633 | S. cerevisiae deletion strains, locus YLR258W, strain gsy2, stronger effect = lower value 0.0677 | S. cerevisiae deletion strains, locus YLR262C, strain YPT6 (second series), stronger effect = lower value 0.0872 | S. cerevisiae deletion strains, locus YLR262C, strain YPT6, stronger effect = lower value 0.116 | S. cerevisiae deletion strains, locus YLR268W, strain sec22, stronger effect = lower value 0.0675 | S. cerevisiae deletion strains, locus YLR320W, strain mms22, stronger effect = lower value 0.0954 | S. cerevisiae deletion strains, locus YLR330W, strain CHS5, stronger effect = lower value 0.0529 | S. cerevisiae deletion strains, locus YLR342W, strain FKS1 (second series), stronger effect = lower value 0.0696 | S. cerevisiae deletion strains, locus YLR342W, strain FKS1, stronger effect = lower value 0.0672 | S. cerevisiae deletion strains, locus YLR357W, strain rsc2, stronger effect = lower value 0.128 | S. cerevisiae deletion strains, locus YLR370C, strain arc18, stronger effect = lower value 0.0633 | S. cerevisiae deletion strains, locus YLR371W, strain rom2, stronger effect = lower value 0.0617 | S. cerevisiae deletion strains, locus YLR384C, strain iki3, stronger effect = lower value 0.0637 | S. cerevisiae deletion strains, locus YLR418C, strain cdc73, stronger effect = lower value 0.0957 | S. cerevisiae deletion strains, locus YML016C, strain PPZ1, stronger effect = lower value 0.0508 | S. cerevisiae deletion strains, locus YML032C, strain rad52, stronger effect = lower value 0.0712 | S. cerevisiae deletion strains, locus YML120C, strain ndi1, stronger effect = lower value 0.0615 | S. cerevisiae deletion strains, locus YML124C, strain tub3, stronger effect = lower value 0.061 | S. cerevisiae deletion strains, locus YMR058W, strain fet3, stronger effect = lower value 0.0596 | S. cerevisiae deletion strains, locus YMR078C, strain ctf18, stronger effect = lower value 0.0748 | S. cerevisiae deletion strains, locus YMR125W, strain sto1, stronger effect = lower value 0.0764 | S. cerevisiae deletion strains, locus YMR129W, stronger effect = lower value 0.059 | S. cerevisiae deletion strains, locus YMR205C, strain PFK2, stronger effect = lower value 0.0932 | S. cerevisiae deletion strains, locus YMR223W, strain ubp8, stronger effect = lower value 0.0633 | S. cerevisiae deletion strains, locus YMR231W, strain pep5, stronger effect = lower value 0.0701 | S. cerevisiae deletion strains, locus YMR263W, strain SAP30, stronger effect = lower value 0.0599 | S. cerevisiae deletion strains, locus YMR307W, strain GAS1, stronger effect = lower value 0.132 | S. cerevisiae deletion strains, locus YNL067W, strain RPL9B, stronger effect = lower value 0.0487 | S. cerevisiae deletion strains, locus YNL071W, strain lat1, stronger effect = lower value 0.0631 | S. cerevisiae deletion strains, locus YNL128W, strain TEP1, stronger effect = lower value 0.0641 | S. cerevisiae deletion strains, locus YNL183C, strain NPR1, stronger effect = lower value 0.00323 | S. cerevisiae deletion strains, locus YNL209W, strain ssb2, stronger effect = lower value 0.0623 | S. cerevisiae deletion strains, locus YNL233W, strain BNI4, stronger effect = lower value 0.0571 | S. cerevisiae deletion strains, locus YNL248C, strain rpa49, stronger effect = lower value 0.0755 | S. cerevisiae deletion strains, locus YNL250W, strain rad50, stronger effect = lower value 0.0654 | S. cerevisiae deletion strains, locus YNL271C, strain bni1, stronger effect = lower value 0.074 | S. cerevisiae deletion strains, locus YNL298W, strain CLA4, stronger effect = lower value 0.0625 | S. cerevisiae deletion strains, locus YNL307C, strain MCK1, stronger effect = lower value 0.0674 | S. cerevisiae deletion strains, locus YNL322C, strain KRE1 (second series), stronger effect = lower value 0.0696 | S. cerevisiae deletion strains, locus YNR049C, strain mso1, stronger effect = lower value 0.0598 | S. cerevisiae deletion strains, locus YNR052C, strain pop2, stronger effect = lower value 0.0619 | S. cerevisiae deletion strains, locus YOL147C, strain pex11, stronger effect = lower value 0.0583 | S. cerevisiae deletion strains, locus YOR001W, strain rrp6, stronger effect = lower value 0.0748 | S. cerevisiae deletion strains, locus YOR061W, strain CKA2, stronger effect = lower value 0.049 | S. cerevisiae deletion strains, locus YOR069W, strain VPS5, stronger effect = lower value 0.0493 | S. cerevisiae deletion strains, locus YOR070C, strain gyp1, stronger effect = lower value 0.064 | S. cerevisiae deletion strains, locus YOR080W, strain dia2, stronger effect = lower value 0.0707 | S. cerevisiae deletion strains, locus YOR083W, strain WHI5, stronger effect = lower value 0.0734 | S. cerevisiae deletion strains, locus YOR106W, strain vam3, stronger effect = lower value 0.0661 | S. cerevisiae deletion strains, locus YOR136W, strain idh2, stronger effect = lower value 0.0716 | S. cerevisiae deletion strains, locus YOR144C, strain elg1, stronger effect = lower value 0.0584 | S. cerevisiae deletion strains, locus YOR184W, strain ser1, stronger effect = lower value 0.0698 | S. cerevisiae deletion strains, locus YOR231W, strain MKK1, stronger effect = lower value 0.116 | S. cerevisiae deletion strains, locus YOR265W, strain rbl2, stronger effect = lower value 0.064 | S. cerevisiae deletion strains, locus YOR270C, strain vph1, stronger effect = lower value 0.0915 | S. cerevisiae deletion strains, locus YOR290C, strain snf2, stronger effect = lower value 0.0656 | S. cerevisiae deletion strains, locus YOR316C, strain cot1, stronger effect = lower value 0.0596 | S. cerevisiae deletion strains, locus YPL051W, strain arl3, stronger effect = lower value 0.0708 | S. cerevisiae deletion strains, locus YPL055C, strain LGE1, stronger effect = lower value 0.0796 | S. cerevisiae deletion strains, locus YPL078C, strain atp4, stronger effect = lower value 0.07 | S. cerevisiae deletion strains, locus YPL106C, strain sse1, stronger effect = lower value 0.109 | S. cerevisiae deletion strains, locus YPL240C, strain hsp82, stronger effect = lower value 0.0591 | S. cerevisiae deletion strains, locus YPL256C, strain CLN2, stronger effect = lower value 0.114 | S. cerevisiae deletion strains, locus YPR119W, strain clb2, stronger effect = lower value 0.0639 | S. cerevisiae deletion strains, locus YPR141C, strain kar3, stronger effect = lower value 0.0689 | S. cerevisiae deletion strains, locus YPR163C, strain tif3, stronger effect = lower value 0.0727 | S. cerevisiae deletion strains, locus YPR167C, strain met16, stronger effect = lower value 0.0637 | S. cerevisiae deletion strains, strain wtn01, stronger effect = lower value 0.0638 | S. cerevisiae strains, strain wild type, stronger effect = lower value 0.0514

Source: PubChem BioAssay AID1159580 (chemical genetic matrix, 2015)
